Inconclusive results are not listed. The source made the active and inactive calls. Calls come from the whole dose curve; as a rule, active = well fitted curve in the direction sought with a large enough effect; inconclusive = small, poorly fitted or top-dose-only effect, or another doubt; inactive = no such curve, though single readings can be large; an effect the other way counts as inactive or inconclusive.
Experiments:
[1] = qHTS for Inhibitors of Plasmodium falciparum (DD2) proliferation (AID 504314);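 note: parasite DNA measured by SYBR Green fluorescence after red cell lysis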
Procedure, shortened: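 Infected RBCs, 0.3% parasitemia, 2.5% Hct; compound 72 h, 37C/5% CO2; lyse + SYBR Green I, RT overnight, dark; read ex485/em535; normalize to DMSO and artemisinin 0.29 uM.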

[2] = qHTS for Inhibitors of Plasmodium falciparum (GB4) proliferation (AID 504315); note: nearly all actives have a fitted effect of over 50% in size
Procedure, shortened: (§1)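 Erythrocytes infected with P. falciparum line (0.3% parasitemia, 2.5% hematocrit final) incubated with compounds 72 h at 37 °C, 5% CO2; SYBR Green lysis buffer added, fluorescence read next day. Normalized to 0.29 uM artemisinin and DMSO.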

[3] = qHTS for Inhibitors of Plasmodium falciparum (7G8) proliferation (AID 504316); note: series mostly up to about 6.7 µM; nearly all actives have a fitted effect of over 65% in size
Procedure, shortened: as §1

[4] = qHTS for Inhibitors of Plasmodium falciparum (HB3) proliferation (AID 504318); note: nearly all actives have a fitted effect of over 60% in size
Procedure, shortened: as §1

[5] = qHTS for Inhibitors of Plasmodium falciparum (CP250) proliferation (AID 504320)
Procedure, shortened: as §1

Measured: Potency

COC(=O)CCCC1=CC2=CC(=O)C(C)(OC(=O)c3cccs3)C(=O)C2=CN1c1cccc(C#N)c1 (stereo not drawn)
inactive: [1] | [2] | [3] | [4] | [5]

COC(=O)C1=C(C(=O)OC)[C@@H]2Nc3ccccc3[C@@]23C[C@@H](C(=O)OC)N(C(=O)NC2CCCC2)C3=N1
inactive: [1] | [2] | [3] | [4] | [5]

CCN1C(=O)N[C@@H](c2cccc(C(F)(F)F)c2)[C@H](C(=O)OC)[C@H]1C
inactive: [1] | [2] | [3] | [4] | [5]

COC(=O)C1=C(C(=O)OC)[C@@H]2N(Cc3ccccc3)c3ccccc3[C@@]23C[C@@H](C(=O)OC)N(C(=O)C2CCC2)C3=N1
inactive: [1] | [2] | [3] | [4] | [5]

COC(=O)C1=C(C(=O)OC)[C@@H]2N(C)c3ccccc3[C@@]23C[C@@H](C(=O)OC)N(C(=O)COCc2ccccc2)C3=N1
inactive: [1] | [2] | [3] | [4] | [5]

CC(C)CON=C1C[C@@H](O)[C@@H](O)[C@@H]2[C@H]3C(=O)N(c4cccc(Oc5ccccc5)c4)C(=O)[C@@H]3CC[C@H]12
inactive: [1] | [2] | [3] | [4] | [5]

COC(=O)C1=C(C)N(Cc2ccccc2)C(=S)NC1c1cccc(F)c1 (stereo not drawn)
inactive: [1] | [2] | [3] | [4] | [5]

COC(=O)C1=C(C(=O)OC)[C@@H]2N(C)c3ccccc3[C@@]23C[C@@H](C(=O)OC)N(S(=O)(=O)c2ccc(C#N)cc2)C3=N1
inactive: [1] | [2] | [3] | [4] | [5]

COC/C=C/C1=CC2=CC(=O)C(C)(OC(=O)c3cnc4ccccc4n3)C(=O)C2=CN1CC1CC1 (stereo not drawn)
inactive: [1] | [2] | [3] | [4] | [5]

CC[C@@H](C)CN1C(=O)N[C@@H](CCc2ccccc2)C(C(C)=O)=C1C
inactive: [1] | [2] | [3] | [4] | [5]

COCCN1C(=O)N[C@@H](c2cccs2)C(C(C)=O)=C1C
inactive: [1] | [2] | [3] | [4] | [5]

C=CCOC(=O)N[C@@H](c1ccc(Br)cc1)C(C(C)=O)C(C)=O
inactive: [1] | [2] | [3] | [4] | [5]

CCCCC1=CC2=C(c3ccco3)C(=O)C(C)(OC(=O)c3ccc(OC)cc3)C(=O)C2=CN1C1CC1 (stereo not drawn)
inactive: [1] | [2] | [3] | [4] | [5]

COC/C=C/C1=CC2=CC(=O)C(C)(OC(=O)c3cnc4ccccc4n3)C(=O)C2=CN1Cc1ccc(OC)cc1 (stereo not drawn)
inactive: [1] | [2] | [3] | [4] | [5]

CCCCc1nc2c(c3c1C[C@H](C)OC3)CN(C(=O)NCc1ccco1)CC2
inactive: [1] | [2] | [3] | [4] | [5]

CCN1C(=O)N[C@@H](CCc2ccccc2)[C@H](C(=O)OC)[C@H]1C
inactive: [1] | [2] | [3] | [4] | [5]

C[C@H]1Cc2c(COc3ccccc3)nc3c(c2CO1)CN(C(=O)NCCc1c[nH]c2ccccc12)CC3
inactive: [1] | [2] | [3] | [4] | [5]

COC(=O)CCC(=O)OC1(C)C(=O)C=C2C=C(C3CC3)N(C3CCCC3)C=C2C1=O (stereo not drawn)
inactive: [1] | [2] | [3] | [4] | [5]

COC(=O)C1=C(C(=O)OC)[C@@H]2N(Cc3ccccc3)c3ccccc3[C@@]23C[C@@H](C(=O)OC)N(C(C)=O)C3=N1
inactive: [1] | [2] | [3] | [4] | [5]

CCC(=O)OC1(C)C(=O)C=C2C=C(CCCCNC(=O)OC(C)(C)C)OC=C2C1=O (stereo not drawn)
inactive: [1] | [2] | [3] | [4] | [5]

CCCCC1=CC2=CC(=O)C(C)(OC(=O)CC)C(=O)C2=CN1Cc1ccc(OC)cc1 (stereo not drawn)
inactive: [1] | [2] | [3] | [4] | [5]

COCCN1C=C2C(=O)C(C)(OC(=O)CCC(=O)OC)C(=O)C(Br)=C2C=C1c1ccc(OC)cc1 (stereo not drawn)
inactive: [1] | [2] | [3] | [4] | [5]

COc1ccc(-c2nc3c(c4c2C[C@H](c2ccccc2)OC4)CN(S(=O)(=O)c2ccc4c(c2)OCCN4C)CC3)c(C)c1
inactive: [1] | [2] | [3] | [4] | [5]

COC(=O)C1=C(C)N(Cc2ccccc2)C(=O)N[C@H]1c1ccc(Br)cc1
inactive: [1] | [2] | [3] | [4] | [5]

C[C@H]1Cc2c(-c3ccccc3)nc3c(c2CO1)CN(C(=O)c1ccco1)CC3
inactive: [1] | [2] | [3] | [4] | [5]

CC1(OC(=O)CCc2ccccc2)C(=O)C=C2C=C(c3ccc(C#N)cc3)N(CCN3CCOCC3)C=C2C1=O (stereo not drawn)
inactive: [1] | [2] | [3] | [4] | [5]

COC(=O)[C@@H]1[C@H](CCc2ccccc2)NC(=O)N(Cc2ccccc2)[C@@H]1C
inactive: [1] | [2] | [3] | [4] | [5]

CC(C)C(=O)N[C@@H]1CCCN1C(=O)C=Cc1ccccc1
inactive: [1] | [2] | [3] | [4] | [5]

CCOC(=O)CN1C(=O)N[C@@H](c2cccs2)C(C(=O)OC)=C1C
inactive: [1] | [2] | [3] | [4] | [5]

COC[C@@H](O)[C@@H](OC)[C@H](OC)[C@H](Cc1c(OC)cc(OC)cc1OC)OC
inactive: [1] | [2] | [3] | [5]

COc1ccc(N2C=C3C(=O)C(C)(OC(=O)CCc4ccccc4)C(=O)C=C3C=C2c2ccc(C#N)cc2)cc1 (stereo not drawn)
inactive: [1] | [2] | [3] | [4] | [5]

CC1(OC(=O)c2ccc(Cl)nc2)C(=O)C=C2C=C(C3CC3)OC=C2C1=O (stereo not drawn)
inactive: [1] | [2] | [3] | [5]

COC(=O)C1=C(C(=O)OC)[C@@H]2N(C)c3ccccc3[C@@]23C[C@@H](C(=O)OC)N(S(=O)(=O)c2ccc(C)cc2)C3=N1
inactive: [1] | [2] | [3] | [5]

CC[C@H](C)[C@@H](NC(=O)O[C@@H]1C(=O)c2cc(Br)ccc2O[C@H]1c1cccc(OC)c1)C(=O)OC
inactive: [1] | [2] | [3] | [4] | [5]

CCOC(=O)CN1C(=O)N[C@@H](c2ccco2)C(C(C)=O)=C1C
inactive: [1] | [2] | [3] | [4] | [5]

CCCCc1nc2c(c3c1C[C@H](C)OC3)CN(C(=O)Nc1ccc(OC)cc1)CC2
inactive: [1] | [2] | [3] | [4] | [5]

COC(=O)C1=C(C(=O)OC)[C@@H]2N(C)c3ccc(OC)cc3[C@@]23C[C@@H](C(=O)OC)N(C(=O)C2CCC2)C3=N1
inactive: [1] | [2] | [3] | [4] | [5]

C=CCOC(=O)N[C@H](C(C(=O)OC)=C(C)NCc1ccccc1)c1cccc(F)c1
inactive: [1] | [2] | [3] | [4] | [5]

CC(=O)Nc1ccc(S(=O)(=O)N2CCc3nc(COc4ccccc4)c4c(c3C2)CO[C@@H](C)C4)cc1
inactive: [1] | [2] | [3] | [4] | [5]

COC(=O)CCC(=O)OC1(C)C(=O)C2=CN(Cc3ccccc3)C(c3ccc(OC)cc3)=CC2=C(Br)C1=O (stereo not drawn)
inactive: [1] | [2] | [3] | [5]

CCOC(=O)C=CCCCC=CC(=O)c1ccccc1
inactive: [1] | [2] | [3] | [5]

CCOC(=O)CNC(=O)O[C@@H]1C(=O)c2cc(OC)ccc2O[C@H]1c1ccc(OC)c(Br)c1
inactive: [1] | [2] | [3] | [5]

CCOC(=O)CN1C(=O)N[C@@H](c2cccc(F)c2)C(C(C)=O)=C1C
inactive: [1] | [2] | [3] | [4] | [5]

CCOC(=O)CN1C(=O)N[C@@H](c2ccccc2)[C@H](C(=O)OC)[C@H]1C
inactive: [1] | [2] | [3] | [5]

COC(=O)C1=C(C(=O)OC)[C@@H]2Nc3ccccc3[C@@]23C[C@@H](C(=O)OC)N(C(C)=O)C3=N1
inactive: [1] | [2] | [3] | [4] | [5]

Source: PubChem BioAssay (NCATS)
